Drawing on PubChem BioAssay (Tox21), this text covers Potency and max activation for 26 compounds.

A short description of assay [1]: Human pregnane X receptor (PXR) small molecule agonists, qHTS cell viability counter screen (AID 1346977). Note: nearly all actives have a fitted effect of over 50% in size. Note: potency is the fitted concentration of half-maximal effect. In short, it runs like this: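 In each well, the PXR reporter HepG2 line was checked for viability: CellTiter-Fluor reagent added 23hr post-dosing, fluorescence read after 1hr incubation at 37C.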
Background: qHTS replaces the single test concentration by a dilution series.

The nature of assay [2]: Caspase-3/7 induction in HepG2 cells by small molecules, qHTS assay (AID 1346978). Note: nearly all actives have a fitted effect of over 15% in size. In short, it runs like this: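 Wild-type HepG2 cells (2,000/well) were settled 5 h at 37 C, 5% CO2, then exposed to compounds in DMSO for 17 h. Caspase-3/7 activity was read by luminescence 30 min after adding Caspase-Glo 3/7 reagent at room temperature.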
The nature of assay [3]: Caspase-3/7 induction in CHO-K1 cells by small molecules, qHTS cell viability counter screen (AID 1346979). Note: nearly all actives have a fitted effect of over 35% in size. Note: potency is the fitted concentration of half-maximal effect. In short, it runs like this: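 Following a 5hr settling period, CHO-K1 cells at 1,500 per well received DMSO-dissolved compounds. Cell viability was quantified 16hr later by CellTiter-Fluor fluorescence, measured after 1hr with reagent at 37C.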
The nature of assay [4]: Caspase-3/7 induction in CHO-K1 cells by small molecules, qHTS assay (AID 1346980). Note: nearly all actives have a fitted effect of over 15% in size. The essentials: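 Wild-type cells were seeded at 1,500 per well and settled 5 hr at 37 C, 5% CO2, then exposed to DMSO-dissolved compounds for 17 hr. Caspase-Glo 3/7 reagent was added, and luminescence was read after 30min at room temperature.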
For assay [5], the target named is Nuclear receptor subfamily 1 group I member 2 (Homo sapiens) (UniProt O75469). Nature of the assay: Human pregnane X receptor (PXR) small molecule agonists, qHTS assay (AID 1346982). Note: nearly all actives have a fitted effect of over 35% in size. Note: potency is the fitted concentration of half-maximal effect. The essentials:
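Luciferase signal from ONE-Glo (30 min, room temperature) measured activation of hPXR-driven CYP3A4 reporter expression in PXR-Luc HepG2 cells treated with compounds for 24 hr at 37 C.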

The target of assay [6] is Acetylcholinesterase (Homo sapiens) (UniProt P22303). Description: Acetylcholinesterase (AChE) small molecule antagonists: colormetric cell-based qHTS assay (AID 1347395; calls by dose curve; note: nearly all actives have a fitted effect of over 30% in size; note: potency is the fitted concentration of half-maximal effect). The essentials: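 After overnight attachment at 37 C, SH-SY5Y cells get 30 min compound exposure; detection cocktail (acetylthiocholine, DTNB) then incubates 90 min at 37 C, and absorbance reflects AChE-generated thiocholine.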
Sequence of Acetylcholinesterase (Homo sapiens) (P22303 whole entry, looked up): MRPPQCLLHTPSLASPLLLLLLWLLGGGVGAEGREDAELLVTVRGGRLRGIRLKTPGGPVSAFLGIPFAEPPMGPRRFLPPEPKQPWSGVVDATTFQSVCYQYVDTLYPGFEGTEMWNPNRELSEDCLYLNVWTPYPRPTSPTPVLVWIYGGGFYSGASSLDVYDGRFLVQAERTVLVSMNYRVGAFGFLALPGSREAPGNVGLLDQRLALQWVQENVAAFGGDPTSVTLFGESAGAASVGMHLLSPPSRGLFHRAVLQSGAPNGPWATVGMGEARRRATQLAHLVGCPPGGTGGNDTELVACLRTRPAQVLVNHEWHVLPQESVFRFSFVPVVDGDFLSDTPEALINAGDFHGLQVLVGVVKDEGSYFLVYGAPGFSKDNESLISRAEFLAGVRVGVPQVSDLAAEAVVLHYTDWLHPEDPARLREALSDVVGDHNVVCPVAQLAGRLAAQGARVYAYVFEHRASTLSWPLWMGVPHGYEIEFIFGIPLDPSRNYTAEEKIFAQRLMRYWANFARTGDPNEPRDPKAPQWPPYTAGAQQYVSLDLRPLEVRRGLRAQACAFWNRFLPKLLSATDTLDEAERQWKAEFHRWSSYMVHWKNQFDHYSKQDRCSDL

Assay [7] in a line: Caspase-3/7 induction in HepG2 cells by small molecules, qHTS cell viability counter screen (AID 1346981). Note: nearly all actives have a fitted effect of over 30% in size. Note: potency is the fitted concentration of half-maximal effect. The essentials:
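HepG2, WT, 2,000 cells/well; 5 hr pre-incubation 37 C/5% CO2; compound pin-transferred from DMSO; 16 hr exposure; CellTiter-Fluor, 1 hr; fluorescence read.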

Assay [8] concerns the target Nuclear receptor subfamily 1 group I member 2 (Rattus norvegicus) (UniProt Q9R1A7). Description: Rat pregnane X receptor (rPXR) activation by small molecules, qHTS assay (AID 1346983). Note: nearly all actives have a fitted effect of over 20% in size. As to conditions: rPXR luciferase reporter cells, One-Glo luminescence, 24 h; max activation: stronger effect = higher value. The essentials:
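Cell-based rPXR luciferase reporter assay, 2,000 cells per well, rested 5hr at 37 C before compound addition in DMSO, then 24 hr at 37 C. One-Glo reagent was added and luminescence read after 30 min at room temperature.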

For assay [9], the target named is Nuclear receptor subfamily 1 group I member 2 (Homo sapiens) (UniProt O75469). Nature of the assay: CYP3A4 induction through human pregnane X receptor (PXR) by small molecules, qHTS assay (AID 1346984). Note: nearly all actives have a fitted effect of over 40% in size. The essentials: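 Luminescence readout: luciferase signal after One-Glo (30 min, room temperature), following 3 h at 37C with 3uM final Luciferin-IPA P450 substrate. Cells were DPX-2 (HepG2, PXR/CYP3A4-luc co-transfected) dosed for 24 h.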
Sequence of Nuclear receptor subfamily 1 group I member 2 (Homo sapiens) (O75469 whole entry, looked up): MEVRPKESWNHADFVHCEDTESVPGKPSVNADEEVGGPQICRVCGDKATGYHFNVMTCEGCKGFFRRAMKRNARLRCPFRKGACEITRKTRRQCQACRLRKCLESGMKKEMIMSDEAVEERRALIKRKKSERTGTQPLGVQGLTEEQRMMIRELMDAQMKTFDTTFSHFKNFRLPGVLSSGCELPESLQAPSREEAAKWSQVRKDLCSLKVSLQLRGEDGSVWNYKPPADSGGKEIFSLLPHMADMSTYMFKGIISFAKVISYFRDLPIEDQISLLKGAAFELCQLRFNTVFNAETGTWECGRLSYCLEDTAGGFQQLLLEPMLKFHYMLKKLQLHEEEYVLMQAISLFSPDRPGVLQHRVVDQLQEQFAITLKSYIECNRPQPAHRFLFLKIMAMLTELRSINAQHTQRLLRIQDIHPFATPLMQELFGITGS

Molecules are shown by their SMILES. Values joined by “and” are separate entries in the source; they are usually repeats but may differ in a detail not shown here. Equal entries are not always repeated. Records with an inconclusive call do not appear. A structure can be active in one record and inactive in another. Active and inactive are the calls of the source. Unless noted, calls come from the whole dose curve; as a rule, active = well fitted curve in the direction sought with a large enough effect in the repeat runs; inconclusive = weak or mixed curves; inactive = no such curve, though single readings can be large; an effect the other way counts as inactive or inconclusive.
% is set by controls: 0 for no effect and ±100 for the full control effect.

Sequence of Nuclear receptor subfamily 1 group I member 2 (Rattus norvegicus) (Q9R1A7 whole entry, looked up): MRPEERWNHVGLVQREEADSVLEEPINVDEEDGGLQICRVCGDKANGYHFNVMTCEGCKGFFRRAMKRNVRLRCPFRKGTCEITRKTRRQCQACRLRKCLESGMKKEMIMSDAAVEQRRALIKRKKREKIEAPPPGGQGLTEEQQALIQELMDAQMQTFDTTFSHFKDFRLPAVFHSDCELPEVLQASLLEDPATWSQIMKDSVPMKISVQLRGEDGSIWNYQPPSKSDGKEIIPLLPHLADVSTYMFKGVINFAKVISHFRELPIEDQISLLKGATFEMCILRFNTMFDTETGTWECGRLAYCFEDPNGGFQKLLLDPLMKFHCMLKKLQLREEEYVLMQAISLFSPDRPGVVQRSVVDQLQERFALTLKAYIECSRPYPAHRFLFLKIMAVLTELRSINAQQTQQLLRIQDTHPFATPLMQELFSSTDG

On to `Oc1ccc(I)cc1`, for which the Potency result in [1], in assay [2], in assay [3], in [4], in assay [5] and in [6] was “inactive” each time.
Consider `CC1(C)CC/C(=C/c2ccc(Cl)cc2)C1(O)Cn1cncn1` (centres undefined), for which the Potency entry in assay [1], in [2], in assay [4], in assay [7] and in assay [6] was “inactive” in each case. Moreover, the Potency in assay [5] was 12.1 µM (active).
With `CCC(C)(C)C(=O)OC1=C(c2ccc(Cl)cc2Cl)C(=O)OC12CCCCC2`, the Potency entry in [1], in assay [2], in [3], in [4] and in [6] was “inactive” in each case.
Regarding `COC(=O)N(C(=O)N1COC2(C(=O)OC)Cc3cc(Cl)ccc3C2=N1)c1ccc(OC(F)(F)F)cc1` (centres undefined), the Potency entry in assay [1], in assay [2], in [4], in assay [7] and in [6] was “inactive” throughout. In addition, the Potency in assay [5] was 10.6 µM (active).
With `Cc1c(Cl)c(=O)oc2cc(OP(=O)(OCCCl)OCCCl)ccc12`, the Potency result in assay [1], in assay [2], in [4], in [7] and in assay [9] was “inactive” each time. For the same compound, the Potency in [5] is 11.9 µM (active); in [6] it was 3.89 µM (active). Further, the max activation in assay [8] was 8.02% (inactive).
`CC(C)[C@H](C(=O)OC(C#N)c1cccc(Oc2ccccc2)c1)c1ccc(OC(F)F)cc1` (some centres undefined): the Potency result in [1], in [2], in [4], in [7] and in [6] was “inactive” throughout. Also, in [5], the Potency was 9.69 µM (active).
Turning to `COC(=O)N(C(=O)N1CO[C@@]2(C(=O)OC)Cc3cc(Cl)ccc3C2=N1)c1ccc(OC(F)(F)F)cc1`, the Potency entry in assay [1], in assay [2], in assay [4], in [7] and in assay [6] was “inactive” throughout. Further, the Potency in [5] is 1.67 µM (active).
Consider `CCCCN(CCCC)C(=S)[S-].CCCCN(CCCC)C(=S)[S-].[Zn+2]`, for which the Potency is 13.7 µM (active) in assay [1] and 21.7 µM (active) in [3]. For the same compound, the Potency result in assay [2], in [4] and in assay [6] was “inactive” in each case.
`CC[C@H]1C[C@@H]2C[C@H]3c4[nH]c5ccc(OC)cc5c4CCN(C2)[C@@H]13`: the Potency in [1] was 47.7 µM (active). Also, the Potency result in assay [2], in assay [4], in assay [5] and in [6] was “inactive” each time.
For `CS(=O)(=O)c1ccc(C(=O)C2C(=O)CCCC2=O)c([N+](=O)[O-])c1`, the Potency entry in [1], in [2] and in assay [4] was “inactive” in each case. In assay [6], the Potency was 27.2 µM (active).
Take `Nc1ccc(Cc2ccc(N)c(Cl)c2)cc1Cl`: the Potency result in assay [2], in assay [4] and in assay [6] was “inactive” each time. For the same compound, the Potency in [3] was 59.1 µM (active); in [5], 52.7 µM (active).
Take `O=[N+]([O-])c1cc(Cl)ccc1Cl`: the Potency result in assay [1], in [2], in assay [4], in assay [5] and in assay [6] was “inactive” in each case.
With `O=c1[nH]c2ccccc2n1CCCN1CCC(n2c(=O)[nH]c3cc(Cl)ccc32)CC1`, the Potency in assay [1] is 26.6 µM (active). In assay [4], the Potency result is “inactive”. Besides, the max activation in assay [8] was -1.24% (inactive).
In the case of `N#CSCSC#N`, the Potency was 39.8 µM (active) and 53.9 µM (active) in assay [1]; 9.91 µM (active) and 9.59 µM (active) in assay [3]; 22.2 µM (active) and 19.1 µM (active) in assay [5]. In [4], the Potency result was “inactive”.
On to `O=C(CBr)c1ccc(O)cc1`, for which the Potency result in [1], in [2], in assay [4], in [5] and in assay [6] was “inactive” each time.
In the case of `Nc1c(Oc2ccccc2)cc(O)c2c1C(=O)c1ccccc1C2=O`, the Potency entry in assay [2], in assay [4] and in [6] was “inactive” each time. For the same compound, the Potency in assay [3] was 26.6 µM (active); in [7] it was 18.8 µM (active); in assay [5], 10.6 µM (active).
In the case of `CC1(c2ccc(Oc3ccccc3)cc2)OC(=O)N(Nc2ccccc2)C1=O` (centres undefined), the Potency in assay [1] was 27.5 µM (active); in assay [3], 6.9 µM (active); in [7], 27.5 µM (active); in assay [5] it was 21.8 µM (active). The Potency result in assay [4] and in assay [6] was “inactive” each time.
Regarding `CN(C)[C@@H]1C(=O)C(C(N)=O)=C(O)[C@@]2(O)C(=O)C3=C(O)c4c(O)ccc(Cl)c4[C@@](C)(O)[C@H]3C[C@@H]12`, the Potency result in assay [2] and in assay [4] was “inactive” throughout. Moreover, in assay [3], the Potency is 27.9 µM (active).
For `CC1(C)C(/C=C(\Cl)C(F)(F)F)C1C(=O)OC(C#N)c1cccc(Oc2ccccc2)c1` (centres undefined), the Potency result in assay [2], in assay [3], in assay [4], in [7] and in [6] was “inactive” in each case. In assay [5], the Potency is 1.96 µM (active).
Consider `CNC(C)Cc1ccc2c(c1)OCO2` (centres undefined), for which the Potency entry in assay [2], in assay [3], in [4], in [7], in [5] and in [6] was “inactive” throughout.
As for `CC(C)(c1ccc(O)c(-c2ccccc2)c1)c1ccc(O)c(-c2ccccc2)c1`, the Potency in assay [1] was 30.6 µM (active); in [3], 43.3 µM (active); in assay [7], 61.1 µM (active); in [5], 24.3 µM (active). Also, the Potency result in [6] is “inactive”.
As for `CC(=O)OC1(c2ccccc2)CCN(CCc2ccccc2)CC1`, the Potency result in [2], in assay [3], in assay [4], in assay [7] and in [6] was “inactive” throughout. In assay [5], the Potency was 11.1 µM (active).
In the case of `Oc1ccc(C2(c3ccc(O)cc3)CCCCC2)cc1`, the Potency was 57.9 µM (active) in assay [1], 57.9 µM (active) in assay [3] and 13 µM (active) in assay [5]. In addition, the Potency result in assay [4] and in assay [6] was “inactive” in each case.
With `CCc1cc(C)cc(CC)c1-c1c(OC(=O)C(C)(C)C)n2n(c1=O)CCOCC2`, the Potency entry in assay [2], in [4], in [5] and in assay [6] was “inactive” each time. Further, the Potency in assay [3] was 27.3 µM (active); in [7] it was 30.6 µM (active).
Take `Clc1ccc(C(c2ccccc2Cl)C(Cl)(Cl)Cl)cc1` (centres undefined): the Potency result in assay [1], in assay [2], in [7] and in assay [6] was “inactive” throughout. The Potency in assay [5] is 34.6 µM (active) and inactive.
With `CCCCOCN(C(=O)CCl)c1c(CC)cccc1CC`, the Potency result in [2], in assay [4], in assay [7] and in assay [6] was “inactive” throughout. Moreover, the figures for the Potency in assay [3] and in [5] were 61.1 µM (active) and 2.73 µM (active), respectively.
